# The sample as a whole holds a higher share of hits than the screen did.
# miR122 inh = raises miR-122 sensor activity in Huh7 cells; Huh7 psiCHECK-miR122 Renilla luciferase sensor, 48 h; AID 623901; 340,000 tested, 0.14% active; activation, % at 12.5 µM;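 active means mean activation of 30% or more, with every replicate also reaching 30%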;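 further: higher luciferase signal means stronger suppression of miR-122 activity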
# A number is an active result; n = inactive.
SMILES,miR122 inh
C/C=C/c1ccc2c(c1)O[C@@H](CN(C)C(=O)Cc1ccccn1)[C@H](C)CN([C@H](C)CO)S2(=O)=O,n
C/C=C/c1cnc2c(c1)C(=O)N([C@H](C)CO)C[C@@H](C)[C@H](CN(C)C(=O)Cc1cccnc1)O2,n
C[C@H]1CN([C@@H](C)CO)C(=O)c2cccc(NC(=O)C3CCCCC3)c2O[C@@H]1CN(C)Cc1ccc(C(=O)Nc2ccccc2N)cc1,n
COc1ccccc1-c1cnc2c(c1)C(=O)N([C@H](C)CO)C[C@@H](C)[C@H](CN(C)Cc1ccccc1)O2,n
C[C@@H]1CN([C@H](C)CO)C(=O)c2cc(NC(=O)c3ccncc3)ccc2O[C@@H]1CN(C)S(=O)(=O)c1ccc(Cl)cc1,n
C[C@H](CO)N1C[C@H](C)[C@@H](CN(C)C(=O)CC2CC2)Oc2ncc(C#CCC3CCCC3)cc2C1=O,n
O=C(OCc1ccccc1Cl)c1ccccc1C(=O)c1ccccc1,n
CC(C)CC#Cc1cnc2c(c1)C(=O)N([C@@H](C)CO)C[C@@H](C)[C@@H](CN(C)C(=O)Nc1cc(F)ccc1F)O2,n
COc1ccc(NS(=O)(=O)c2ccc3ccccc3c2)c2ncccc12,n
C[C@H](CO)N1C[C@H](C)[C@@H](CN(C)Cc2ccc3c(c2)OCO3)Oc2c(NC(=O)C3CC3)cccc2C1=O,n
C[C@@H]1CCCCO[C@@H](CN(C)CC2CCCCC2)[C@@H](C)CN([C@H](C)CO)C(=O)c2cc(NC(=O)CCC(F)(F)F)ccc2O1,n
CCC(=O)N(C)C[C@@H]1Oc2ncc(C#Cc3ccccc3OC)cc2C(=O)N([C@H](C)CO)C[C@H]1C,n
CCCNC(=O)C[C@@H]1CC[C@H]2[C@H](COc3ccc(NC(=O)Nc4ccccc4F)cc3C(=O)N2C)O1,n
C/C=C/c1cnc2c(c1)C(=O)N([C@H](C)CO)C[C@H](C)[C@H](CN(C)C(=O)Nc1cccc(OC)c1)O2,n
C[C@@H]1CN([C@@H](C)CO)C(=O)c2cc(-c3ccccc3)cnc2O[C@H]1CN(C)C(=O)Nc1ccc2c(c1)OCO2,n
COCC(=O)Nc1ccc2c(c1)C(=O)N(C)[C@@H]1CC[C@@H](CC(=O)NC3CCCC3)O[C@H]1CO2,53
C[C@H]1CN([C@@H](C)CO)C(=O)c2cc(C#CC3(O)CCCC3)cnc2O[C@@H]1CN(C)Cc1cncnc1,n
Cc1ccc(S(=O)(=O)N/N=C/c2ccc(OCC(=O)Nc3ccccc3Cl)cc2)cc1,n
CN1C(=O)c2cc(NC(=O)C3CC3)ccc2OC[C@H]2O[C@H](CC(=O)NCc3cccc(F)c3)CC[C@H]21,n
CC(C)NC(=O)N(C)C[C@@H]1Oc2ncc(-c3ccc(F)cc3)cc2C(=O)N([C@H](C)CO)C[C@@H]1C,n
C[C@H](CO)N1C[C@H](C)[C@@H](CN(C)S(C)(=O)=O)Oc2cc(C#Cc3ccc(F)cc3)ccc2S1(=O)=O,n
C[C@H](CO)N1C[C@H](C)[C@H](CN(C)CC2CCCCC2)Oc2ccc(NC(=O)Nc3ccc(C(F)(F)F)cc3)cc2C1=O,44.1
OC(c1cc(C(F)(F)F)nc2c(Cl)cc(Cl)cc12)C1CCCCN1 (stereo unspecified),41
COCC#Cc1ccc2c(c1)O[C@H](CN(C)C(=O)C1CCCCC1)[C@@H](C)CN([C@@H](C)CO)S2(=O)=O,n
COc1ccc(C#Cc2ccc3c(c2)O[C@H](CN(C)C)[C@H](C)CN([C@H](C)CO)S3(=O)=O)cc1,n
SMILES,miR122 inh
C[C@H](CO)N1C[C@H](C)[C@H](CN(C)CC2CCOCC2)Oc2ncc(C#CCc3ccccc3)cc2C1=O,n
CN1C(=O)c2cc(NC(=O)NCc3ccccc3)ccc2OC[C@@H]2O[C@H](CC(=O)NCC3CCCCC3)CC[C@@H]21,n
COc1cccc(-c2cnc3c(c2)C(=O)N([C@@H](C)CO)C[C@H](C)[C@@H](CN(C)C(=O)Nc2ccccc2F)O3)c1,n
COc1cccc(-c2cnc3c(c2)C(=O)N([C@@H](C)CO)C[C@H](C)[C@@H](CN(C)CC2CCOCC2)O3)c1,n
C[C@@H]1CN([C@@H](C)CO)S(=O)(=O)c2ccc(C#Cc3cccc(F)c3)cc2O[C@@H]1CN(C)C(=O)CN1CCOCC1,n
C[C@H]1CN([C@@H](C)CO)C(=O)c2cc(C#Cc3ccccn3)cnc2O[C@H]1CN(C)Cc1cccnc1,n
CC(=O)N(C)C[C@@H]1Oc2cc(/C=C/c3ccccc3)ccc2S(=O)(=O)N([C@H](C)CO)C[C@@H]1C,n
Cc1cc(C)nc(NS(=O)(=O)c2ccc(NC(=S)NC(=O)C3CCCC3)cc2)n1,62
C[C@@H]1CCCCO[C@@H](CN(C)Cc2ccc3c(c2)OCO3)[C@H](C)CN([C@H](C)CO)C(=O)c2cc(NC(=O)Nc3ccc(C(F)(F)F)cc3)ccc2O1,34.0
C[C@@H]1CN([C@@H](C)CO)C(=O)c2cc(NC(=O)Nc3ccc(C(F)(F)F)cc3)ccc2O[C@@H]1CN(C)CC1CCCCC1,40.3
CC(C)NC(=O)Nc1ccc2c(c1)CC(=O)N([C@H](C)CO)C[C@@H](C)[C@@H](CN(C)Cc1ccc(Oc3ccccc3)cc1)O2,n
C[C@H](CO)N1C[C@H](C)[C@H](CN(C)Cc2ccc(Cl)c(Cl)c2)Oc2c(NC(=O)Nc3ccc4c(c3)OCO4)cccc2C1=O,n
C[C@@H]1CN([C@@H](C)CO)C(=O)Cc2cc(NC(=O)c3ccncc3)ccc2O[C@H]1CN(C)Cc1ccc(-c2ccccc2)cc1,31.5

# High-throughput results from PubChem BioAssay.
